The values below come from PubChem BioAssay.

A short description of assay [1]: growth inhibition of DIPG glioma cells, dose response, cell-based, SU-DIPG-XVII, MIPE5.0, CellTiter-Glo, qHTS (AID 1347060).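 On AC50: cells exposed to compound for 48 hours before viability readout.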 Conditions: SU-DIPG-XVII viability, CellTiter-Glo ATP luminescence.
A short description of assay [2]: growth inhibition of DIPG glioma cells, dose response, cell-based, SU-DIPG-XIII, MIPE4.0, CellTiter-Glo, qHTS (AID 1347061; cut-off not given, nearly all actives have AC50 up to about 37 µM;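 further: cells exposed to compound for 48 hours before readout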). To be noted: SU-DIPG-XIII viability, CellTiter-Glo ATP luminescence. For orientation: Cellular ATP, detected with luciferase, serves as a proxy for viable cell number.
A short description of assay [3]: growth inhibition of DIPG glioma cells, dose response, cell-based, JHH-DIPG-1, MIPE4.0, CellTiter-Glo, qHTS (AID 1347062; cut-off not given, nearly all actives have AC50 up to about 27 µM;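 on AC50: cells exposed to compound for two days before readout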). Conditions: JHH-DIPG-1 viability, CellTiter-Glo ATP luminescence.
The nature of assay [4]: growth inhibition of DIPG glioma cells, dose response, cell-based, SU-DIPG-IV, MIPE4.0, CellTiter-Glo, qHTS (AID 1347063; cut-off not given, nearly all actives have AC50 up to about 30 µM;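 further: compound exposure lasted 48 hours before the viability readout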). To be noted: SU-DIPG-IV viability, CellTiter-Glo ATP luminescence.
Assay [5] is described as follows: growth inhibition of DIPG glioma cells, dose response, cell-based, SU-DIPG-XIII, MIPE5.0, CellTiter-Glo, qHTS (AID 1347064; cut-off not given, nearly all actives have AC50 up to about 23 µM;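 on AC50: cells exposed to compound for 48 hours before the viability read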). To be noted: SU-DIPG-XIII viability, CellTiter-Glo ATP luminescence.
Assay [6] in a line: viability loss in pontine glioma line – cell-based, SU-DIPG-XXV, MIPE5.0, CellTiter-Glo, qHTS, dose response (AID 1347065).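 Further: cells exposed to compound for 48 hours before ATP readout.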 To be noted: CellTiter-Glo ATP luminescence.
Assay [7] can be described thus: SU-DIPG-VI glioma cell viability, MIPE4.0 library, CellTiter-Glo luminescence, qHTS (AID 1347066; cut-off not given, nearly all actives have AC50 up to about 30 µM;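 further: cells exposed to compound for 48 hours before readout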). Conditions: CellTiter-Glo ATP luminescence.
Assay [8] is described as follows: JHH-DIPG-1 glioma cell viability, MIPE5.0 library, CellTiter-Glo luminescence, qHTS (AID 1347067).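 Further: cells exposed to compound for 48 hours before readout.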 Conditions: JHH-DIPG-1 glioma viability, CellTiter-Glo ATP luminescence.
Assay [9] is described as follows: SU-DIPG-XXV glioma cell viability, MIPE5.0 library, qHTS (AID 1347068; cut-off not given, nearly all actives have IC50 up to about 30 µM;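 on IC50: cells exposed to compound for 48 hours before viability readout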). Background: In qHTS, concentration-response curves come from the screen itself.
Assay [10] in a line: sensitizers of A549 cells to miR-34 induction, primary screen, imaging, A549 dox-inducible miR-34, nuclei and caspase counts (AID 1347080;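 active means compounds whose cell count with miR-34 switched on is under 0.7 times the count with it off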). To be noted: A549 miR-34 inducible, Hoechst nuclei count, 48 h.
The nature of assay [11]: survival rescue of mitochondrial mutant cells in low glucose, primary screen, MELAS cybrids, Rieske KO mouse fibroblasts, CellTiter-Glo (AID 1508586;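 active means mean z-score across replicates of 1.96 or higher in either the MELAS or the Rieske mutant cell line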;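 further: z relative to plate mean and SD of compound and empty wells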).
[12] abbreviates: stronger effect = lower value, cell number ratio, induced over uninduced.
The mark [13] stands for this setting: measured here: relative caspase fold change +Dox/-Dox.
[14] abbreviates: measured here: total cells with miR-34 induction, stronger effect = lower value.
The mark [15] stands for this setting: measured here: total cells without miR-34 induction.
[16] abbreviates: MELAS cybrid survival, CellTiter-Glo 48 h, stronger effect = higher value.
Setting [17] is: Rieske KO mouse fibroblast survival, CellTiter-Glo 72 h.

SMILES strings stand for the structures. Inconclusive results are not listed. Activity calls are given as the source filed them. Unless noted, cut-off not given; nearly all actives show AC50 up to about 26 µM.

As for `CCOC(=O)N1CCN(/[N+]([O-])=N/Oc2ccc([N+](=O)[O-])cc2[N+](=O)[O-])CC1`, the AC50 (commonly the midpoint of the concentration-response curve, whichever way the signal moves) is 16600 nM (active) in assay [1]; 5900 nM (active) in assay [3]; 4180 nM (active) in [4]; 4170 nM (active) in [5]; 3320 nM (active) in [6]; 10500 nM (active) in assay [7]. Also, in assay [8], the half-maximal activity concentration (AC50) was 4170 nM (active). Also, the molecule was called inactive in assay [2]. The IC50 – broadly, the concentration needed to halve the response being measured – in [9] is 23500 nM (active). Also, the results for the fold change in assay [10] (setting [12]) and in [10] (setting [13]) were 1.15 (inactive) and 1.4, respectively. Also, the cell count worked out at 2110 in assay [10] (setting [14]) and 1840 in assay [10] (setting [15]).

Consider `CN1c2cc(O)c(N=NC(N)=O)cc2CC1S(=O)(=O)O` (configuration not stated), for which the result in assay [1], in assay [2], in [3], in [4], in assay [5] and in [6] was inactive. The outcome in assay [7], in assay [8] and in assay [9] was inactive. Besides, the figures for the fold change in [10] (setting [12]) and in [10] (setting [13]) were 0.929 (inactive) and 0.61, respectively. In addition, the cell count amounted to 9600 in assay [10] (setting [14]) and 10300 in [10] (setting [15]). Besides, the z-score was -0.39 (inactive) in [11] (setting [16]) and 0.79 in assay [11] (setting [17]).

As for `COc1ccc(-c2cc3c(C)nc(N)nc3n(C3CCC(OCCO)CC3)c2=O)cn1` (configuration not stated), the half-maximal activity concentration (AC50) in assay [1] is 661 nM (active); in assay [2], 418 nM (active); in assay [3] it was 590 nM (active); in assay [4] it was 13.2 nM (active); in assay [5] it was 468 nM (active); in [6] it was 235 nM (active). Also, the half-maximal activity concentration (AC50) is 1180 nM (active) in [7] and 934 nM (active) in assay [8]. Besides, the IC50 in assay [9] is 1320 nM (active). Besides, the fold change was 0.719 (inactive) in assay [10] (setting [12]) and 0.958 in assay [10] (setting [13]). The cell count in assay [10] (setting [14]) amounted to 948; in assay [10] (setting [15]), 1320. For the same molecule, the z-score in [11] (setting [16]) was 1.34 (inactive); in [11] (setting [17]), -2.85.

As to `COc1ccc(-c2ccc3ncc4c(c3c2)n(-c2ccc(N3CCNCC3)c(C(F)(F)F)c2)c(=O)n4C)cn1`, the half-maximal activity concentration (AC50) in [1] was 105 nM (active); in assay [2], 46.9 nM (active); in assay [3] it was 66.2 nM (active); in assay [4], 18.7 nM (active); in assay [5], 118 nM (active); in assay [6], 52.5 nM (active). For the same molecule, the AC50 was 187 nM (active) in [7] and 235 nM (active) in assay [8]. Further, the IC50 in assay [9] was 590 nM (active). In addition, the results for the fold change in assay [10] (setting [12]) and in [10] (setting [13]) were 0.93 (inactive) and 1.48, respectively. The values for the cell count in assay [10] (setting [14]) and in [10] (setting [15]) were 603 and 648, respectively. For the same molecule, the results for the z-score in [11] (setting [16]) and in assay [11] (setting [17]) were 0.639 (inactive) and -3.7, respectively.

`CN[C@@H]1C[C@H]2O[C@@](C)([C@@H]1OC)n1c3ccccc3c3c4c(c5c6ccccc6n2c5c31)C(=O)N[C@H]4O`: the concentration at half-maximal activity (AC50) in [1] was 135 nM (active); in assay [2] it was 590 nM (active); in [3] it was 187 nM (active); in assay [4] it was 1320 nM (active); in assay [5], 85.5 nM (active); in assay [6] it was 30.3 nM (active). Besides, the AC50 in assay [7] was 296 nM (active); in assay [8], 38.2 nM (active). Further, the concentration for half-maximal inhibition (IC50) in assay [9] is 605 nM (active).
